From PubChem BioAssay (NCI) come the findings set out here.

The panel holds about 83,000 compounds, 20% with a hit somewhere; the sample as a whole holds those more often.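 Note: values are percent growth. 100 is the growth of untreated cells, values between 100 and 0 indicate rising inhibition; between -100 and 0 indicates cell death.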 A number with no mark means an inactive call. Calls of active or inactive are those of the source. The calls were made as follows: active = growth percent below 10; inactive = the rest.

The experiment deals with HL-60(TB) leukemia. In words: NCI-60 one-dose screen, 48 h (100 = growth as untreated, 0 = no growth, -100 = all killed). As to conditions: 10 µM unless noted.
For `c1ccc(CO[C@H]2CO[C@H]3[C@@H]2OC[C@@H]3Oc2ccc(Nc3ncnc4ccsc34)cc2)cc1`, the growth is 75.7%.

Take `Cc1cc(C)n(C(=O)CSc2nc3sc4c(c3c(=O)n2-c2ccccc2)CCCCC4)n1`: the growth was 107%.

As for `c1ccc2cc(Cn3c(-c4ccc5ccccc5c4)[n+](Cc4ccc5ccccc5c4)c4ccccc43)ccc2c1`, the growth was -45.9% (active).

For the compound `COc1cc2nc3sc(C(=O)Nc4ccc(C(=O)OC(C)C)cc4)c(C(=O)Nc4ccc(Cl)cc4C)n3c(=O)c2cc1OC`, the growth is 90.2%.

As to `Cc1ccc(S(=O)(=O)Oc2ccc3c4c(c(=O)oc3c2)CCCCC4)cc1`, the growth was 20.4%.

For the compound `CC1(C)CC(=O)C2=C(C1)OC1=C(C(=O)CC(C)(C)C1)C2c1ccc(OCc2cn(-c3ccc(F)cc3F)nn2)cc1`, the growth was 42.2%.

As to `OC1Cc2ccccc2C1`, the growth was 100%.

Regarding `COc1ccc(/C(=C/c2ccc3ccccc3c2)c2nn[nH]n2)cc1OC`, the growth is -1.21% (active).

`COc1cc2c(cc1OC)C(=O)/C(=C/c1cc(C)c(O)c(C)c1)S2`: the growth is -3.56% (active).

As for `COc1cc(-c2csc(NC(=O)Nc3cc(C(F)(F)F)cc(C(F)(F)F)c3)n2)cc(OC)c1OC`, the growth was 12%.

With `Oc1c(CNCCNCc2cc(Cl)cc(Cc3ccccc3)c2O)cc(Cl)cc1Cc1ccccc1`, the growth was -0.262% (active).

For `CC(C)C1=NOC(=O)C1=Cc1cn(-c2ccccc2)nc1-c1cccc([N+](=O)[O-])c1`, the growth is -4.77% (active).

`COc1cc(C)cc2oc3oc(=N)c(C(=O)c4ccccc4)cc3c(=O)c12`: the growth was 112%.

Regarding `COc1ccc2ncccc2c1Cc1c(OC)ccc2ncccc12`, the growth is 42.3%.

With `Nc1ccn(Cc2nnc(CCC(=O)c3nc4ccccc4[nH]3)o2)c(=O)n1`, the growth is 80.5%.

Regarding `C#Cc1cccc(Nc2ncnc3ccc(-c4cnc(Cl)c(NS(C)(=O)=O)c4)cc23)c1`, the growth is -5.77% (active).

`O=C(CSc1nc2ccccc2[nH]1)Nc1ccc(-c2nc3ccccc3s2)c(Cl)c1`: the growth was 62%.

On to `Oc1c(CN2CCCC2)cc(COCc2ccc(Br)cc2)c2cccnc12`, for which the growth is -9.34% (active).

For `O=C1/C(=C/c2ccc(O)cc2)CSc2ccc(Cl)cc21`, the growth was 22.7%.

In the case of `COc1ccc2nc3cc([N+](=O)[O-])ccc3c(NNc3ccccc3)c2c1`, the growth was 121%.

`CCCCCC(=O)Oc1ccc(/C(=C(\C)c2ccccc2)c2ccc(OCCN3CCCCC3)cc2)cc1`: the growth was 70.2%.

On to `O=C(NOCCO)c1cc(CN2OCCCC2=O)c(F)c(F)c1Nc1ccc(I)cc1F`, for which the growth was 18.2%.

Turning to `CCOc1ccc(C(C[N+](=O)[O-])Sc2ccccc2N)cc1` (stereo not given), the growth is -16.2% (active).

In the case of `CCCCCN1C(=O)CCC1=O`, the growth was 88.1%.

Turning to `CNc1nc2ncn(C)c2c(=O)[nH]1`, the growth was 91.5%.

Consider `CC(c1ccccc1)N1C(=O)C(C2SC(=S)N(C(C)c3ccccc3)C2=O)SC1=S` (stereo not given), for which the growth was 78.2%.

In the case of `O=c1ccc2ccc(OCCN3CCCCC3)cc2o1`, the growth was -28% (active).

Regarding `Cc1ccc(CN2CCC(C(=O)Nc3ccc(-c4cc5ccccc5[nH]4)cc3)CC2)o1`, the growth was 13.7%.

`CN1CC[C@H](c2c(O)cc(O)c3c(=O)cc(-c4ccccc4Cl)oc23)[C@H](O)C1`: the growth is -23.1% (active).

`COc1ccc(C(=O)NNc2nc(Cl)nc(N3CCN(C(c4ccccc4)c4ccccc4)CC3)n2)cc1`: the growth was 21.3%.

`O=C(/C=C/c1ccccc1)c1c[nH]c2ccccc2c1=O`: the growth is -12.9% (active).

Turning to `C=C(C)[C@@H]1CC[C@]2(C(=O)N3CCN(C)CC3)CC[C@]3(C)[C@H](CC[C@@H]4[C@@]5(C)CC[C@H](OCCC#N)C(C)(C)[C@@H]5CC[C@]43C)[C@@H]12`, the growth was 73.8%.

As to `Nc1c(C(=O)Nc2ccccc2)sc2nc3c(cc12)CCCC3`, the growth is 15.5%.

In the case of `CO/C=C/C(=O)c1cc2cnc3c(=N)cc(NC(=O)C(C)C)c([nH]1)c23`, the growth was -0.789% (active).

Turning to `O=C(Nc1ccc(F)cc1)Nc1ccc(Br)c(C(F)(F)F)c1`, the growth was -41.9% (active).

In the case of `O=[N+]([O-])c1c(O)c(Cl)cc(Cl)c1Cl`, the growth is 92.1%.

Regarding `O=C1Cc2c([nH]c3ccc([N+](=O)[O-])cc23)-c2ccccc2N1`, the growth is -33.8% (active).

Consider `Cc1cc(O)cc(-c2nn(C)cc2-c2cc(N3CCOCC3)nc(-c3cccnc3)n2)c1`, for which the growth was 14.8%.

`NC1(C(=O)O)CSSC1`: the growth is 4.59% (active).

On to `COC(=O)[C@H](Cc1cn(C)cn1)NC(=O)[C@@H](NC(=O)Nc1cc(C(F)(F)F)cc(C(F)(F)F)c1)C(C)C`, for which the growth was -73.5% [100 µM] (active).
